AHR activator: human AHR activation. AHR-responsive luciferase reporter cells, luminescence. P35869. 320,000 tested, 2.5% active. AID 2796. activation, % at 5 µM; in the data active = activation above about 47%
Target sequence (P35869 whole entry, looked up): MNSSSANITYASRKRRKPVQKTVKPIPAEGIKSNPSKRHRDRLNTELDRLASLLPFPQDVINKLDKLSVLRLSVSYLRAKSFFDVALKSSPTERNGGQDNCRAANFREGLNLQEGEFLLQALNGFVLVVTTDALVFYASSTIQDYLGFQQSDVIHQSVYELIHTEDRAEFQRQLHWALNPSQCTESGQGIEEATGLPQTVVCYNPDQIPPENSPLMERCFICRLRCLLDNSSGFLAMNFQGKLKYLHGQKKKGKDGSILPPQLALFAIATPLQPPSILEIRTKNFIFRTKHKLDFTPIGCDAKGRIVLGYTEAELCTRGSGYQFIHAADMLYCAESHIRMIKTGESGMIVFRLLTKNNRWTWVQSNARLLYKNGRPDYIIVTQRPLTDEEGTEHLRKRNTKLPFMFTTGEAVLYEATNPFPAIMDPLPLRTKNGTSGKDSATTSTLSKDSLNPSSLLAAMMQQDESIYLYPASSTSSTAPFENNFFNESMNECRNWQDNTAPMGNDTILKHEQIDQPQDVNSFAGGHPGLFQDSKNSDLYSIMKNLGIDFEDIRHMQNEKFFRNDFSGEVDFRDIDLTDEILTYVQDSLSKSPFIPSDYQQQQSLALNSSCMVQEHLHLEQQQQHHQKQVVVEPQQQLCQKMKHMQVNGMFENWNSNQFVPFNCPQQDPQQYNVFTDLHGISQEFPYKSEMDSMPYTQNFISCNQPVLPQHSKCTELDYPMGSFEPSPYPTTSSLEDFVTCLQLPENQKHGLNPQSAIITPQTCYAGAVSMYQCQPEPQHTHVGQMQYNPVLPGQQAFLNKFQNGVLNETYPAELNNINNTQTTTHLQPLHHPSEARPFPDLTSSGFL
FXN GAA850 act: activators of GAA850 frataxin (FXN) promoter; activation, % at 6 µM; 360,000 tested, 0.56% active; HEK293 lucGAA850 FXN promoter luciferase reporter, 24 h; percent of 10 µM SAHA response;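 active = activation above the average of all compounds screened plus 3 SD, cutoff fixed separately per campaign, cut at about 7.5% in these data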
MITF TRPM1 HTS: increases MITF-driven TRPM1 promoter luciferase signal. AID 588334. SK-MEL-5 TRPM1-promoter luciferase, 24 h; % of positive control, neutral wells = 0. activation, % at 12.5 µM. 300,000 tested, 0.75% active;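 active = mean activation of at least 80% with every replicate also reaching 80%; inconclusive = mean reaches 80% but some replicate falls short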
esBAF inh: inhibitors of esBAF chromatin remodeling in mouse ES cells | reporter increase, % at 12.5 µM | 350,000 tested, 2% active | Bmi1-luciferase knock-in reporter, 24 h; 100% = twice the neutral-well signal; in the data active = activation above about 40%; inconclusive = no clear call, values can overlap the other calls;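 also: a rise in the Bmi1 reporter signal indicates esBAF inhibition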
Wnt bcat act: activates Wnt/beta-catenin signaling in a reporter cell assay; AID 743398; activator, plate reader; 300,000 tested, 1.2% active; activation, % at 9.35 µM; in the data active = activation above about 30%, passing the limit was not always enough; inconclusive = no clear call, values can overlap the other calls
GAA30 FXN cntr: counter-screen for GAA850 frataxin promoter activators: GAA30 promoter activation. shares compounds with FXN GAA850 act. HEK293 lucGAA30 FXN promoter luciferase, 24 h; DMSO = 0%, 5 µM ipriflavone = 100%. activation, % at 6 µM. 1,900 tested, 66% active. AID 588350;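 active = mean activation above the mean of solvent-only control wells plus 3 SD, cut at about 22% in these data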;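 also: counterscreen of GAA850 promoter hits where activity marks nonselective or luminescence artifacts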
GAA850 confirm: confirmation of GAA850 frataxin (FXN) promoter activators | shares compounds with FXN GAA850 act | HEK293 lucGAA850 FXN promoter luciferase reporter, 24 h; 100% = activation by SAHA | activation, % at 6 µM | 1,900 tested, 86% active | AID 588351;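 active = mean activation above a set limit taken from the primary screen, cut at about 8% in these data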
Large screens that a line does not name were inactive (follow-up assays come after a bar, where shown); ! = repeats disagree. Only some compounds are listed: those with a hit (about 4.2% of all), similar ones and a draw of the others.

COc1ccc(S(=O)(=O)N2C[C@@H](O)COC[C@@H]3O[C@@H](CC(=O)NCCN4CCCCC4)CC[C@H]32)cc1	none (no result: AHR activator, FXN GAA850 act, MITF TRPM1 HTS, Wnt bcat act)
CN(C)CC(=O)N[C@@H]1CC[C@H](CCn2cc(C3CC3)nn2)O[C@@H]1CO	none (no result: AHR activator, FXN GAA850 act, MITF TRPM1 HTS, Wnt bcat act)
CN(C)C(=O)C[C@@H]1C[C@H]2c3cc(NS(=O)(=O)c4ccccc4)ccc3O[C@H]2[C@H](CO)O1	none (no result: AHR activator, FXN GAA850 act, MITF TRPM1 HTS, Wnt bcat act)
Cc1nnc(Cl)c2nn(-c3ccccc3F)c(C)c12	FXN GAA850 act 13 (no result: esBAF inh) | GAA30 FXN cntr inactive | GAA850 confirm inactive
CCOc1ccc(C2C=C(c3ccccc3)Nc3ncnn32)cc1 (stereo unspecified)	none (no result: FXN GAA850 act, MITF TRPM1 HTS, esBAF inh, Wnt bcat act)
Oc1cc(NCc2cccnc2)ccc1-c1nc2ccccc2o1	FXN GAA850 act 11, esBAF inh 78, Wnt bcat act 86 (no result: MITF TRPM1 HTS) | GAA30 FXN cntr 81 | GAA850 confirm 44
Cn1c2ccccc2n2c(=O)cc(-c3ccccc3)c(C#N)c12	none (no result: esBAF inh)
Cc1noc(C)c1NC(=O)Nc1ccc2c(c1)C(=O)N([C@H](C)CO)C[C@@H](C)[C@H](CN(C)Cc1ccc(C(F)(F)F)cc1)OCCCC[C@H](C)O2	none (no result: AHR activator, FXN GAA850 act, MITF TRPM1 HTS, Wnt bcat act)
COc1cccc(-c2ccc(SCc3ccccn3)nn2)c1	FXN GAA850 act 8.7, MITF TRPM1 HTS 114, Wnt bcat act inconclusive (no result: esBAF inh) | GAA30 FXN cntr 110 | GAA850 confirm 36
N#CCn1c(C2CCCCC2)nc2ccccc2c1=O	FXN GAA850 act 9.3 | GAA30 FXN cntr 26 | GAA850 confirm 14
CC(=O)c1c(C)[nH]c(C(=O)OCC(=O)NCc2ccccc2)c1C	none (no result: AHR activator, MITF TRPM1 HTS)
COc1ccc(OC(F)(F)F)cc1CC1(C)C(=O)Nc2ccc(-c3ccsc3)cc21 (stereo unspecified)	FXN GAA850 act 13.2 (no result: AHR activator, MITF TRPM1 HTS) | GAA30 FXN cntr inactive | GAA850 confirm 9.0
C[C@@]12C(=O)N(CCc3c[nH]c4ccccc34)CC(=O)N1[C@H]1c3ccccc3OC[C@@H]1[C@@H]2c1ccccc1	FXN GAA850 act 7.7 | GAA30 FXN cntr inactive | GAA850 confirm 8.5
CCOc1ccc(-c2c(=O)n(OCc3ccccn3)c3ccccc3[n+]2[O-])cc1	none
Cc1ccc(N2C(=O)N3[C@H](c4ccc(F)cc4)[C@@H]4C(=O)N(C5CCCCC5)C(=O)[C@@H]4[C@]3(Cc3ccccc3)C2=O)cc1	FXN GAA850 act 12 (no result: MITF TRPM1 HTS) | GAA30 FXN cntr 31 | GAA850 confirm 11
CCn1c(SCc2c(Cl)cccc2Cl)nc2nc3c(cc2c1=O)CCCC3	none
COCC(=O)Nc1ccc2c(c1)C(=O)N(C)C[C@@H](OC)[C@@H](C)CN(C(=O)c1ccncc1)[C@@H](C)CO2	none (no result: AHR activator, FXN GAA850 act, MITF TRPM1 HTS, Wnt bcat act)
N#CCSc1nnc(-c2c[nH]c3ccccc23)o1	none (no result: esBAF inh)
CCOc1ccc(C(C)=O)cc1COC(=O)c1ccccc1C(=O)N(C)Cc1ccccc1	FXN GAA850 act 9.5 (no result: AHR activator) | GAA30 FXN cntr inactive | GAA850 confirm 15
O=C(c1ccccc1F)N1C[C@H]2[C@@H](c3ccccc31)[C@H](CO)N2C(=O)c1ccncc1	none (no result: AHR activator, FXN GAA850 act, MITF TRPM1 HTS, Wnt bcat act)
COc1ccc(N2C(=O)N3[C@H](c4ccc(Cl)cc4)[C@@H]4C(=O)N(C5CCCCC5)C(=O)[C@@H]4[C@]3(Cc3ccc(Cl)cc3)C2=O)cc1	FXN GAA850 act 7.9 | GAA30 FXN cntr 31 | GAA850 confirm 12
CC=Cc1ccc2n(c1=O)C[C@@H]1[C@@H](CO)[C@H](C(=O)N(C)C)[C@H]2N1CC1CCOCC1 (mixture of isomers)	none (no result: AHR activator, FXN GAA850 act, MITF TRPM1 HTS, Wnt bcat act)
CNC(=O)C[C@H]1CC[C@@H]2[C@@H](COc3ccc(NC(=O)Nc4cccc(C)c4)cc3C(=O)N2C)O1	none (no result: AHR activator, FXN GAA850 act, MITF TRPM1 HTS, Wnt bcat act)
Cc1cc2nc(-c3ccc(NC(=O)C(C)C)cc3)oc2cc1C	FXN GAA850 act 8.5 (no result: esBAF inh, Wnt bcat act) | GAA30 FXN cntr 102 | GAA850 confirm 37
COC(=O)c1ccc(CSC(=N)N)o1	FXN GAA850 act 8.5 | GAA30 FXN cntr 31.2 | GAA850 confirm 12.6
Cc1cccc(CCNC(=O)c2cccc(NC3=NC4CS(=O)(=O)CC4S3)c2)c1 (stereo unspecified)	FXN GAA850 act 16 (no result: MITF TRPM1 HTS) | GAA30 FXN cntr inactive | GAA850 confirm inactive
COc1cc(OC)cc(C(=O)N2CCCc3ccccc32)c1	none
CO[C@H]1CN(C)C(=O)c2cc(NC(=O)Nc3cccc(F)c3)ccc2OC[C@H](C)N(C(=O)C2CC2)C[C@@H]1C	none (no result: AHR activator, FXN GAA850 act, MITF TRPM1 HTS, Wnt bcat act)
Oc1ccc(Nc2ccnc3cc(Cl)ccc23)cc1	FXN GAA850 act 10 | GAA30 FXN cntr 39 | GAA850 confirm 11
CCCCC(=O)/C=C/n1c(=S)oc2ccccc21	FXN GAA850 act 8.5, esBAF inh 64.9 | GAA30 FXN cntr inactive | GAA850 confirm 23.2
CCn1c(SCc2ccccc2Cl)nc2nc3c(cc2c1=O)CCCC3	FXN GAA850 act 7.8 (no result: AHR activator) | GAA30 FXN cntr inactive | GAA850 confirm 12
COC(=O)c1c(NC(=O)CN2CCC3(O)CCCCC3C2c2cc(OC)ccc2OC)sc(C)c1C (stereo unspecified)	FXN GAA850 act 12 (no result: esBAF inh, Wnt bcat act) | GAA30 FXN cntr inactive | GAA850 confirm 9.9
COc1ccc(OCc2cc(C(=O)N3CCN(C4CCCC4)CC3)no2)c(Cl)c1	esBAF inh inconclusive
COc1cc(NC(=O)C2CCCC2)c(OC)cc1Cl	none (no result: Wnt bcat act)
O=C(c1ccc(Cl)cc1)c1cnc(-c2ccccc2)s1	none (no result: AHR activator, MITF TRPM1 HTS, Wnt bcat act)
Cc1ccc(-c2csc(NC(=O)C3=COCCO3)n2)cc1	MITF TRPM1 HTS inconclusive (no result: esBAF inh, Wnt bcat act)
O=[N+]([O-])c1ccccc1N/N=C/c1cccc(O)c1O	FXN GAA850 act 12.5 | GAA30 FXN cntr 39.8 | GAA850 confirm 26.3
O=C(NCC[C@@H]1CC[C@@H](NS(=O)(=O)Cc2ccccc2)[C@H](CO)O1)C1CCOCC1	none (no result: AHR activator, FXN GAA850 act, MITF TRPM1 HTS, Wnt bcat act)
CCOC(=O)[C@@H]1[C@H]2COc3ccc(Br)cc3[C@@H]2N2C(=O)N(c3cccc(Cl)c3)C(=O)[C@@]12C	FXN GAA850 act 9.9 | GAA30 FXN cntr inactive | GAA850 confirm inactive
Nc1c(C(=O)c2ccccc2)oc2ccc([N+](=O)[O-])cc12	FXN GAA850 act 8.3 (no result: esBAF inh) | GAA30 FXN cntr 99 | GAA850 confirm 35
COc1ccc(NC(=O)COc2ccc(/C=N/n3c(C)nnc3C)cc2OC)cc1	FXN GAA850 act 8.0 (no result: Wnt bcat act) | GAA30 FXN cntr 37 | GAA850 confirm 12
N#Cc1ccccc1OCc1nnc(-c2ccccc2Br)o1	FXN GAA850 act 8.8, MITF TRPM1 HTS 159.1, esBAF inh 55.3 | GAA30 FXN cntr 101.9 | GAA850 confirm 41.0
CN(C)c1nc(N)nc(CSc2nc3cc(Cl)ccc3o2)n1	FXN GAA850 act 8.3, esBAF inh inconclusive (no result: Wnt bcat act) | GAA30 FXN cntr 48.3 | GAA850 confirm 27.2
O=C(Nc1cnn(C23CC4CC(CC(C4)C2)C3)c1)c1cnn2cccnc12	FXN GAA850 act 10 | GAA30 FXN cntr 107 | GAA850 confirm 42
O=C(Cc1coc2ccc3ccccc3c12)NCc1ccccc1	none

Screening results: PubChem BioAssay, several laboratories
